Measurements: PubChem BioAssay AID1159580 (chemical genetic matrix, 2015)
The campaign covered roughly 5,500 compounds. About 2,000 (36%) were called active. Roughly 18% stayed inconclusive and do not appear here. Rule as the data show it: active = normalized growth mostly below about 0.91 (no sharp cut-off); inconclusive = no clear call, values can overlap the other calls; inactive = mostly above about 0.92. The list shows a part of the results.

Experiment: chemical genetic growth profiling, strain panel (AID 1159580);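 also: tested at 20 µM; growth read once vehicle control cultures reached saturation at 30 °C; 1 = growth at the plate median or of vehicle wells; lower values mean less growth of the strain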
Conditions: growth OD

Measured: normalized growth

C[C@@H]1CC2C3CCC4=CC(=O)C=C[C@]4(C)[C@@]3(F)[C@@H](O)C[C@]2(C)[C@@]1(O)C(=O)COP(=O)(O)O (stereo partly drawn)
inactive: S. cerevisiae deletion strains, locus YJR066W, strain TOR1, active compounds read low 0.95 | S. cerevisiae deletion strains, locus YJR075W, strain HOC1, active compounds read low 1.02 | S. cerevisiae deletion strains, locus YKL009W, strain mrt4, active compounds read low 1 | S. cerevisiae deletion strains, locus YKL068W, active compounds read low 1.01 | S. cerevisiae deletion strains, locus YKL085W, strain MDH1 (second series), active compounds read low 1.05 | S. cerevisiae deletion strains, locus YKL085W, strain MDH1, active compounds read low 1.05 | S. cerevisiae deletion strains, locus YKL160W, strain elf1, active compounds read low 0.965 | S. cerevisiae deletion strains, locus YKR001C, strain vps1, active compounds read low 0.997 | S. cerevisiae deletion strains, locus YKR026C, strain gcn3, active compounds read low 0.966 | S. cerevisiae deletion strains, locus YKR091W, strain srl3, active compounds read low 0.982 | S. cerevisiae deletion strains, locus YLL001W, strain dnm1, active compounds read low 0.931 | S. cerevisiae deletion strains, locus YLL026W, active compounds read low 0.986 | S. cerevisiae deletion strains, locus YLL041C, strain sdh2, active compounds read low 0.97 | S. cerevisiae deletion strains, locus YLR027C, strain aat2, active compounds read low 0.975 | S. cerevisiae deletion strains, locus YLR039C, strain RIC1, active compounds read low 1.02 | S. cerevisiae deletion strains, locus YLR058C, strain SHM2, active compounds read low 1.01 | S. cerevisiae deletion strains, locus YLR102C, strain apc9, active compounds read low 0.993 | S. cerevisiae deletion strains, locus YLR113W, strain HOG1, active compounds read low 0.977 | S. cerevisiae deletion strains, locus YLR221C, strain rsa3, active compounds read low 1.01 | S. cerevisiae deletion strains, locus YLR258W, strain gsy2, active compounds read low 1 | S. cerevisiae deletion strains, locus YLR262C, strain YPT6 (second series), active compounds read low 0.959 | S. cerevisiae deletion strains, locus YLR262C, strain YPT6, active compounds read low 1.01 | S. cerevisiae deletion strains, locus YLR268W, strain sec22, active compounds read low 0.996 | S. cerevisiae deletion strains, locus YLR320W, strain mms22, active compounds read low 1.01 | S. cerevisiae deletion strains, locus YLR330W, strain CHS5, active compounds read low 1.01 | S. cerevisiae deletion strains, locus YLR342W, strain FKS1 (second series), active compounds read low 1.01 | S. cerevisiae deletion strains, locus YLR342W, strain FKS1, active compounds read low 0.959 | S. cerevisiae deletion strains, locus YLR357W, strain rsc2, active compounds read low 0.957 | S. cerevisiae deletion strains, locus YLR370C, strain arc18, active compounds read low 0.972 | S. cerevisiae deletion strains, locus YLR371W, strain rom2, active compounds read low 0.994 | S. cerevisiae deletion strains, locus YLR384C, strain iki3, active compounds read low 0.959 | S. cerevisiae deletion strains, locus YLR418C, strain cdc73, active compounds read low 1.01 | S. cerevisiae deletion strains, locus YML016C, strain PPZ1, active compounds read low 1 | S. cerevisiae deletion strains, locus YML032C, strain rad52, active compounds read low 0.991 | S. cerevisiae deletion strains, locus YML120C, strain ndi1, active compounds read low 0.97 | S. cerevisiae deletion strains, locus YML124C, strain tub3, active compounds read low 0.993 | S. cerevisiae deletion strains, locus YMR058W, strain fet3, active compounds read low 0.978 | S. cerevisiae deletion strains, locus YMR078C, strain ctf18, active compounds read low 0.987 | S. cerevisiae deletion strains, locus YMR125W, strain sto1, active compounds read low 0.933 | S. cerevisiae deletion strains, locus YMR129W, active compounds read low 0.987 | S. cerevisiae deletion strains, locus YMR205C, strain PFK2, active compounds read low 0.981 | S. cerevisiae deletion strains, locus YMR223W, strain ubp8, active compounds read low 1.01 | S. cerevisiae deletion strains, locus YMR231W, strain pep5, active compounds read low 0.957 | S. cerevisiae deletion strains, locus YMR263W, strain SAP30, active compounds read low 1.01 | S. cerevisiae deletion strains, locus YMR307W, strain GAS1, active compounds read low 1.09 | S. cerevisiae deletion strains, locus YNL067W, strain RPL9B, active compounds read low 1.01 | S. cerevisiae deletion strains, locus YNL071W, strain lat1, active compounds read low 0.985 | S. cerevisiae deletion strains, locus YNL153C, strain GIM3, active compounds read low 0.998 | S. cerevisiae deletion strains, locus YNL183C, strain NPR1, active compounds read low 0.955 | S. cerevisiae deletion strains, locus YNL209W, strain ssb2, active compounds read low 0.986 | S. cerevisiae deletion strains, locus YNL233W, strain BNI4, active compounds read low 1.02 | S. cerevisiae deletion strains, locus YNL248C, strain rpa49, active compounds read low 0.987 | S. cerevisiae deletion strains, locus YNL250W, strain rad50, active compounds read low 0.993 | S. cerevisiae deletion strains, locus YNL271C, strain bni1, active compounds read low 1.01 | S. cerevisiae deletion strains, locus YNL298W, strain CLA4, active compounds read low 1.02 | S. cerevisiae deletion strains, locus YNL307C, strain MCK1, active compounds read low 0.995 | S. cerevisiae deletion strains, locus YNL322C, strain KRE1 (second series), active compounds read low 0.963 | S. cerevisiae deletion strains, locus YNR049C, strain mso1, active compounds read low 0.98 | S. cerevisiae deletion strains, locus YNR052C, strain pop2, active compounds read low 1.02 | S. cerevisiae deletion strains, locus YOL006C, strain TOP1, active compounds read low 1.01 | S. cerevisiae deletion strains, locus YOL012C, strain htz1 1.85 | S. cerevisiae deletion strains, locus YOL147C, strain pex11, active compounds read low 1.01 | S. cerevisiae deletion strains, locus YOR001W, strain rrp6, active compounds read low 0.946 | S. cerevisiae deletion strains, locus YOR061W, strain CKA2, active compounds read low 1.01 | S. cerevisiae deletion strains, locus YOR069W, strain VPS5, active compounds read low 1.01 | S. cerevisiae deletion strains, locus YOR070C, strain gyp1, active compounds read low 0.99 | S. cerevisiae deletion strains, locus YOR080W, strain dia2, active compounds read low 0.94 | S. cerevisiae deletion strains, locus YOR083W, strain WHI5, active compounds read low 0.959 | S. cerevisiae deletion strains, locus YOR106W, strain vam3, active compounds read low 0.928 | S. cerevisiae deletion strains, locus YOR136W, strain idh2, active compounds read low 1 | S. cerevisiae deletion strains, locus YOR144C, strain elg1, active compounds read low 0.997 | S. cerevisiae deletion strains, locus YOR184W, strain ser1, active compounds read low 0.99 | S. cerevisiae deletion strains, locus YOR231W, strain MKK1, active compounds read low 1.01 | S. cerevisiae deletion strains, locus YOR265W, strain rbl2, active compounds read low 0.974 | S. cerevisiae deletion strains, locus YOR270C, strain vph1, active compounds read low 1 | S. cerevisiae deletion strains, locus YOR290C, strain snf2, active compounds read low 1.01 | S. cerevisiae deletion strains, locus YOR316C, strain cot1, active compounds read low 1 | S. cerevisiae deletion strains, locus YPL051W, strain arl3, active compounds read low 1.01 | S. cerevisiae deletion strains, locus YPL078C, strain atp4, active compounds read low 0.935 | S. cerevisiae deletion strains, locus YPL106C, strain sse1, active compounds read low 0.966 | S. cerevisiae deletion strains, locus YPL240C, strain hsp82, active compounds read low 0.976 | S. cerevisiae deletion strains, locus YPL256C, strain CLN2, active compounds read low 0.985 | S. cerevisiae deletion strains, locus YPR119W, strain clb2, active compounds read low 0.993 | S. cerevisiae deletion strains, locus YPR141C, strain kar3, active compounds read low 0.994 | S. cerevisiae deletion strains, locus YPR163C, strain tif3, active compounds read low 0.995 | S. cerevisiae deletion strains, locus YPR167C, strain met16, active compounds read low 0.997 | S. cerevisiae deletion strains, strain wtn01, active compounds read low 1 | S. cerevisiae strains, strain wild type, active compounds read low 1.01
